According to the supplement of paper PMC11732987, “Enantioselective OTUD7B fragment discovery through chemoproteomics screening and high-throughput optimisation” (Communications Chemistry, 2025):

What was measured:
Assay in all cases: log2 ratio of Biotin-Ahx-Ub-VS probe labelling (fragment/DMSO); higher = less target engagement (more negative = stronger competition), active = hit call of the paper (q ≤ 0.05, log2 ratio ≤ -1)
Settings in all cases: compound concentration: 200 uM; treatment time: 3 h
[1] = molecular target: USP16 (UniProt Q9Y5T5)
In short: (§1)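 Using Biotin-Ahx-Ub-VS at 0.5 µM final for 1 h, DUBs were labelled in HEK293T lysate (495 µg per sample) that had first been treated in triplicate with fragment at 200 µM or vehicle for 3 h. NeutrAvidin enrichment, LysC and trypsin digestion and diaPASEF LC-MS/MS followed. Spectronaut label-free quantities were global-median-normalised. Values are average log2 fragment/vehicle ratios by unpaired t-test, using proteins with ≥2 unique peptides.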

[2] = molecular target: T1, USP19 (UniProt O94966)
T1 sequence (whole entry): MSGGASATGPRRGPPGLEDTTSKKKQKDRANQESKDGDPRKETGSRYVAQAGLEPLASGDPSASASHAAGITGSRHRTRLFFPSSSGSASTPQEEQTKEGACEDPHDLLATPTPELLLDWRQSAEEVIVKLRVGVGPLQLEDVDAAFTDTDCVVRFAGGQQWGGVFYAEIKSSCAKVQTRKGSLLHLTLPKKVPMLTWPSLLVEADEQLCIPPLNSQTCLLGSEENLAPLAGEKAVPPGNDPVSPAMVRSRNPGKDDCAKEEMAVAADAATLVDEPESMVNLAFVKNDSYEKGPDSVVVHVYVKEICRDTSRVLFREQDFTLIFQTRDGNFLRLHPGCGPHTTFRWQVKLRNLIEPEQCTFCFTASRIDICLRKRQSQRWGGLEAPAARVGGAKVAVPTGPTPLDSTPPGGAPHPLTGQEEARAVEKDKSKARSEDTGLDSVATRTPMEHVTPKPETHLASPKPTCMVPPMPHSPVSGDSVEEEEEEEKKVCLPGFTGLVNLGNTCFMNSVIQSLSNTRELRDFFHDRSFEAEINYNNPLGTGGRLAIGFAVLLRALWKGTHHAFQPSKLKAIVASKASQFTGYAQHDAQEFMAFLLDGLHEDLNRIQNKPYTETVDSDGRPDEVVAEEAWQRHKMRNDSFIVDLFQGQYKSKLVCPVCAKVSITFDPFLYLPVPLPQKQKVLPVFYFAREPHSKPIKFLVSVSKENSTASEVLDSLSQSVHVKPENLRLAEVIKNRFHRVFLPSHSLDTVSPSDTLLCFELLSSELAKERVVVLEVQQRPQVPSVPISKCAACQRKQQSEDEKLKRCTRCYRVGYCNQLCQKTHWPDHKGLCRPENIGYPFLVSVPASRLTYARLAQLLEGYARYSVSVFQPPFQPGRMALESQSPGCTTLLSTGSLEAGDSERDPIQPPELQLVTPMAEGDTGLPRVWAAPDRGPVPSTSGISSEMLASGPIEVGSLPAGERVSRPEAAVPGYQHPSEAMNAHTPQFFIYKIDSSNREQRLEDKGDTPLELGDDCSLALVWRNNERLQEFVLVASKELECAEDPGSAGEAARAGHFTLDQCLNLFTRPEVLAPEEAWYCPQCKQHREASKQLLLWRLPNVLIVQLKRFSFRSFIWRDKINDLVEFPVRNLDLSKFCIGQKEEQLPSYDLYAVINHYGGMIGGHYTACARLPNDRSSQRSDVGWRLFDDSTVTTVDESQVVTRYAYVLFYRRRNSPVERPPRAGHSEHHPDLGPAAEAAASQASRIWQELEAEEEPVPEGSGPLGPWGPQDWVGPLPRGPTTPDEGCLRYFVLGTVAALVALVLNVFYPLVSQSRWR
In short: as §1

[3] = molecular target: USP24 (UniProt Q9UPU5)
In short: as §1

[4] = molecular target: T2, USP25 (UniProt Q9UHP3)
T2 sequence (whole entry): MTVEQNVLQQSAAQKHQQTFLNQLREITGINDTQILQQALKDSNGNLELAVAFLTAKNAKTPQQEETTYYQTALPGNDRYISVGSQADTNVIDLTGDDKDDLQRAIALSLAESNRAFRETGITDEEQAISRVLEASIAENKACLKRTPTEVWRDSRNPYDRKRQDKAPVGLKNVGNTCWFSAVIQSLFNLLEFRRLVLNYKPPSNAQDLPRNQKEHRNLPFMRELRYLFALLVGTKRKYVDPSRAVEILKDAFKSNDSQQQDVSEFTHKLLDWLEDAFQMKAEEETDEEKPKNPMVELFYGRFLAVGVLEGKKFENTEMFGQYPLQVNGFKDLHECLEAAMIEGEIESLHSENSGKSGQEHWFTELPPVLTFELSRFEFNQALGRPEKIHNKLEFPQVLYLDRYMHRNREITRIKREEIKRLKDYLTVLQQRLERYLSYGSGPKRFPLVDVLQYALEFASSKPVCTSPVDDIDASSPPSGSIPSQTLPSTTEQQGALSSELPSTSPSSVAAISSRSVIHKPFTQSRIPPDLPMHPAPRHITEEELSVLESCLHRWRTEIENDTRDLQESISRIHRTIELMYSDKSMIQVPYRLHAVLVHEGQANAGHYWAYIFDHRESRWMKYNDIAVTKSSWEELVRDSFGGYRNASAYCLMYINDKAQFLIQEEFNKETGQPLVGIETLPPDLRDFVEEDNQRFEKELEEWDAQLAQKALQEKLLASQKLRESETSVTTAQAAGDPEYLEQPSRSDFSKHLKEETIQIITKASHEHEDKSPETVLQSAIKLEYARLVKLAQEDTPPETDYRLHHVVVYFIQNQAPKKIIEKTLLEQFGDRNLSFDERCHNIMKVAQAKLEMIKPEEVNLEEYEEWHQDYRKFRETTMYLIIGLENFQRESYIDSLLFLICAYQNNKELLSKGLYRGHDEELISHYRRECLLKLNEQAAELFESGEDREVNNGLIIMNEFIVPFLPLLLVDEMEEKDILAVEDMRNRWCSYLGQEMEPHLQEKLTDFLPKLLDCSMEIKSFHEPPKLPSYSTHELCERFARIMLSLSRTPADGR
In short: as §1

[5] = molecular target: T3, USP28 (UniProt Q96RU2)
T3 sequence (whole entry): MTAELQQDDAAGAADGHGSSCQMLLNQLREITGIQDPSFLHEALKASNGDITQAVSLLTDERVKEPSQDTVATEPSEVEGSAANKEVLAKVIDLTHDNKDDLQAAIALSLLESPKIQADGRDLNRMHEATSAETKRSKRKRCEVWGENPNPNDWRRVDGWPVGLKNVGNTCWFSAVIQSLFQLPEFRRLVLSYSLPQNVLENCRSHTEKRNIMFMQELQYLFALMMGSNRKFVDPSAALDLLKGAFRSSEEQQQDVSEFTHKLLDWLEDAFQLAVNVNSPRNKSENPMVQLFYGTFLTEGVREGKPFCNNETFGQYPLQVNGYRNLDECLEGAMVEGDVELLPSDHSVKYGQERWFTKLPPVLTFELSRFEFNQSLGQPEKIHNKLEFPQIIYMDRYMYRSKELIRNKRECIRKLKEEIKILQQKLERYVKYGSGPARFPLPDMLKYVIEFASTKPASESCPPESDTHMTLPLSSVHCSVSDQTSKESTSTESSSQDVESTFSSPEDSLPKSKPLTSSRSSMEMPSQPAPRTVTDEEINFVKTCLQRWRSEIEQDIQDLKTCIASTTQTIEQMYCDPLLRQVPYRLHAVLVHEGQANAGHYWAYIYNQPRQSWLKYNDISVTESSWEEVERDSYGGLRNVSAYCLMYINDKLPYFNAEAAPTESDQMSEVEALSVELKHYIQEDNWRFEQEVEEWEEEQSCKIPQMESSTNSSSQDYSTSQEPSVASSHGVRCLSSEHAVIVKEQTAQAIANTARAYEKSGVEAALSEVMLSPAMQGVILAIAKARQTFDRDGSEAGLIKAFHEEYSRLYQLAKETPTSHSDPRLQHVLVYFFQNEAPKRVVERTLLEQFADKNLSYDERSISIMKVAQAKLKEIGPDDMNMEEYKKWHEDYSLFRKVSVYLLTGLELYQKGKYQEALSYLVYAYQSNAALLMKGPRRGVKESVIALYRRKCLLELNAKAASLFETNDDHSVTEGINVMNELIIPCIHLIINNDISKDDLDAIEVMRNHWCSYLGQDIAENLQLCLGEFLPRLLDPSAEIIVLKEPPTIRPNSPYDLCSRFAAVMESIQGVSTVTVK
In short: as §1

Measured: log2 ratio of Biotin-Ahx-Ub-VS probe labelling

USP24, sequence (Q9UPU5 whole entry): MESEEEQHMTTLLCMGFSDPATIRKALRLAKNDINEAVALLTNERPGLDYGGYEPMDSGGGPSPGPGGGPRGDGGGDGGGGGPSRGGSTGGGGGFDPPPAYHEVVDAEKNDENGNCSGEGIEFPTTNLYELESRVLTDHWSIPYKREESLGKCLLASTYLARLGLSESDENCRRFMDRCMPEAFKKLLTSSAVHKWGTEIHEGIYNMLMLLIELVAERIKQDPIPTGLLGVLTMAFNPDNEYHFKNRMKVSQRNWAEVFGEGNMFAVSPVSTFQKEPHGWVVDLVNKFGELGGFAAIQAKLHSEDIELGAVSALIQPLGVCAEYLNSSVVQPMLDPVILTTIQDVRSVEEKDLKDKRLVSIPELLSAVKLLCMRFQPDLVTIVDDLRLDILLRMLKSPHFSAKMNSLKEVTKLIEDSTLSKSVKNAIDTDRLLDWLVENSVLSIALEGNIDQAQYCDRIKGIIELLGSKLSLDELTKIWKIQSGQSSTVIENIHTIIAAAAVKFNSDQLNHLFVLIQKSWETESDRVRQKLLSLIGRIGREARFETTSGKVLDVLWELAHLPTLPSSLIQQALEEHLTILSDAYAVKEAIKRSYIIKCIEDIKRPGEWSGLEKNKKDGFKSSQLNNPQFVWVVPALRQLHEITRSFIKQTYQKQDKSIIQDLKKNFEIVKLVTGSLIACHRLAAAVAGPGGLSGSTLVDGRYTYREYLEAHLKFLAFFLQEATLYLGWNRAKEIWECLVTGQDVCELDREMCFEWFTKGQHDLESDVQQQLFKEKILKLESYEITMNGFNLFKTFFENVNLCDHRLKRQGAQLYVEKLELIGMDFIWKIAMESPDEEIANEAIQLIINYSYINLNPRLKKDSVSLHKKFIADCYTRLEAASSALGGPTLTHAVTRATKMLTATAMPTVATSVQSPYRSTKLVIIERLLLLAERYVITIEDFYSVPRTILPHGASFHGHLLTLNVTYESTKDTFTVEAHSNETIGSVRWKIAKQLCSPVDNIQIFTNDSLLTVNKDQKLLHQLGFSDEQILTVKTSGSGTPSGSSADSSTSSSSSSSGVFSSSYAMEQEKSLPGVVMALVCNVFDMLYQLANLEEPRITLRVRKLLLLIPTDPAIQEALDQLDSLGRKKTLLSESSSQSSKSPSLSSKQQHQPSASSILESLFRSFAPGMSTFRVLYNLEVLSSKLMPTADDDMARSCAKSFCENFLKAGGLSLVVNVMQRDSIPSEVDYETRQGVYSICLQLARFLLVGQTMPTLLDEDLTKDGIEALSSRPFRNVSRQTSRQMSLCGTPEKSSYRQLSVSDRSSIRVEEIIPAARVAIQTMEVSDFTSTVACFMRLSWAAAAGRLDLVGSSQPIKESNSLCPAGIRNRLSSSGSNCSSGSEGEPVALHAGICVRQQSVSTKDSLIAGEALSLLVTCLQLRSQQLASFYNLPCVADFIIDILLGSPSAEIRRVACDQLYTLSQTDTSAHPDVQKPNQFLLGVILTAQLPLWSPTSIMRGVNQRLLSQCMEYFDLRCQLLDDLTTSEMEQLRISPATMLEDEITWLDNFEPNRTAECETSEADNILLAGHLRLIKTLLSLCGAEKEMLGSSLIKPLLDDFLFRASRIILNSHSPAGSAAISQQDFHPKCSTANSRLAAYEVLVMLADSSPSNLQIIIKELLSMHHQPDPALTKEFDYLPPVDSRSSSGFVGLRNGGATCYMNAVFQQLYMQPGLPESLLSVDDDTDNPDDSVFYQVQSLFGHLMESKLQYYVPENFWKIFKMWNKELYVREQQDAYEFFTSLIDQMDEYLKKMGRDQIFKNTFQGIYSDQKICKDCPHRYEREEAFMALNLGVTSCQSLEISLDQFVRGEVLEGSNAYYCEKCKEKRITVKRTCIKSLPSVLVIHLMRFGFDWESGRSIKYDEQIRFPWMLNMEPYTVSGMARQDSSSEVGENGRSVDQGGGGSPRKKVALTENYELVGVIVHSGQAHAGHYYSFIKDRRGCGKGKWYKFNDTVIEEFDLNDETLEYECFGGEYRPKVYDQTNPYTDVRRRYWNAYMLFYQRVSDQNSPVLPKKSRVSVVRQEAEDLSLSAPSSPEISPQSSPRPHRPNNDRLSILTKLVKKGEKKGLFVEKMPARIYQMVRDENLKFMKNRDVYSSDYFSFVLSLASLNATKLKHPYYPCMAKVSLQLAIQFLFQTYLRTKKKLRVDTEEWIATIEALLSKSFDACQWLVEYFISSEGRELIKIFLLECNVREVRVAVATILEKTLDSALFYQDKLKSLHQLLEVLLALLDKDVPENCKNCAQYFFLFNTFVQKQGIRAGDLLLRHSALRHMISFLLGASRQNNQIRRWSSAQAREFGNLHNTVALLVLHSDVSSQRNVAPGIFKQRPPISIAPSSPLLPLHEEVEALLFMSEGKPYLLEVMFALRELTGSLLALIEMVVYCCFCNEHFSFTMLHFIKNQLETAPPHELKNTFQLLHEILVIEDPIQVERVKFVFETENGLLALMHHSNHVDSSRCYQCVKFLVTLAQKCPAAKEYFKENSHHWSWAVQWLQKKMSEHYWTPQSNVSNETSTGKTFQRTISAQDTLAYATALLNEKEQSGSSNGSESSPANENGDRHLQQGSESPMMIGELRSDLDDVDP
USP16, sequence (Q9Y5T5 whole entry, looked up, the tested form may be a part): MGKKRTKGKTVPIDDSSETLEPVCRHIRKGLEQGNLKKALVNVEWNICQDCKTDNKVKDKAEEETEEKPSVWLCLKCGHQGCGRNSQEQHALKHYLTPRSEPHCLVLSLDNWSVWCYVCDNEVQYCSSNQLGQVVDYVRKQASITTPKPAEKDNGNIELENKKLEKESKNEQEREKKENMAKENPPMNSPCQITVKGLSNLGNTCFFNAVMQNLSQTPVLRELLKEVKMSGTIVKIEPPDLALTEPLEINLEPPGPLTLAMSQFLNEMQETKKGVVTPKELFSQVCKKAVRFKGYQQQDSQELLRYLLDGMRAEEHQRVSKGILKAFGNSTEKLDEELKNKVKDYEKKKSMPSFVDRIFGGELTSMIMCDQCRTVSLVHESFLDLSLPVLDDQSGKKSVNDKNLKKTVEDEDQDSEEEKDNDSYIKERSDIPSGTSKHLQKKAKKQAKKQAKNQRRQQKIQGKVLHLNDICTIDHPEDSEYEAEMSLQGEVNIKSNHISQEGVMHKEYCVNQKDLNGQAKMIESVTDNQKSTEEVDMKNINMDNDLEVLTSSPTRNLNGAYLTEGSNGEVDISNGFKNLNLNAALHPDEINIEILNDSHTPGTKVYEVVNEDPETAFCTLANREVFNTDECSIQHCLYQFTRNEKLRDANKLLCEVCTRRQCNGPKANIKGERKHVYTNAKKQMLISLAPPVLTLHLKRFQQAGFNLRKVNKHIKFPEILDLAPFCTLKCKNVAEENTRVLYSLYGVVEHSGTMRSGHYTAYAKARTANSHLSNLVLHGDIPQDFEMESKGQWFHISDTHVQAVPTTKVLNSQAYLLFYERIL

O=C(CCl)N1CCCN(C(=O)c2ccc(Cl)cc2)CC1
inactive: [1] -0.13 | [2] -0.449 | [3] -0.433 | [4] -0.628 | [5] -0.618
